CYP2C9 inh = blocks human cytochrome P450 2C9. 96,000 compounds, 20% hits. inhibition, % at 5 µM. CYP2C9 Supersomes, luciferin-H conversion, luminescence;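 active = blocking of liver enzyme CYP2C9 beyond about 50% at 5 µM, limit read from the data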
CYP2C19 inh = human CYP2C19 inhibition | P33261 | CYP2C19 Supersomes, luciferin-H EGE luminescence, 30 min | inhibition, % at 5 µM | 96,000 compounds, 21% hits | AID 778;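 active = CYP2C19 inhibition above a set limit at 5 µM in the primary screen, cut at about 50% in these data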;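 note: plate controls were negative control wells for no effect and 2.5 mM tranylcypromine positive control for full effect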
Target sequence (P33261 whole entry, looked up): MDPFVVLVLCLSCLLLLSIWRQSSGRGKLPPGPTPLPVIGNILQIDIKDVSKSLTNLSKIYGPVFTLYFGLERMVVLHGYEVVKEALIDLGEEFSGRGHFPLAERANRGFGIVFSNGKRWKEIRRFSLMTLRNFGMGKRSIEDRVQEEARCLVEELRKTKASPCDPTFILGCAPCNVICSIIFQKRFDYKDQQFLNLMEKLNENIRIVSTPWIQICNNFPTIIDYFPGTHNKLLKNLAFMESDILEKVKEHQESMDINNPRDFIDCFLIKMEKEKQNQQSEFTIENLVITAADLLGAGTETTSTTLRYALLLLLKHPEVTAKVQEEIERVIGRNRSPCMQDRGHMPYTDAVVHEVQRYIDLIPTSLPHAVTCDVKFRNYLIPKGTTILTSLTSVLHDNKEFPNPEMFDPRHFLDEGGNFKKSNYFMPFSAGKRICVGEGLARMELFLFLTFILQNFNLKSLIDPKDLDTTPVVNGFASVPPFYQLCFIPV
Mac1 fbg inh = CD11b/CD18-fibrinogen binding inhibition | 93,000 compounds, 0.54% hits | K562 CD11b/CD18 adhesion to fibrinogen, ATPlite luminescence; Mn2+ added to activate the integrin | AID 1497 | inhibition, % at 10 µM;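 active = primary inhibition of 50% or more at 10 µM, then 40% or more on retest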
CYP2C19 activ = cytochrome P450 2C19 (human) activation; AID 1025; activation factor at 5 µM; recombinant CYP2C19, luciferin-H EGE luminescence; stronger effect = higher value; 0 = fully inhibited enzyme, 1 = untreated enzyme; 96,000 tested, under 10 active; P33261;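 active = activation factor of at least 2 at 5 µM in the primary screen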;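 note: 0 = wells with 2.5 mM tranylcypromine and 1 = vehicle-only wells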
CD11b adhes enh = increases human CD11b/CD18 adhesion to fibrinogen. activation, % at 10 µM. 93,000 compounds, 0.07% hits. P05107+P11215. K562 CD11b/CD18 adhesion to fibrinogen, ATPlite luminescence;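 active = 10 µM primary screen giving 50% or more activity, confirmed by 40% or more on retest at that dose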
CYP2C9 activ = CYP2C9 (human) activation; 96,000 compounds, 1.4% hits; AID 1024; activation factor at 5 µM; recombinant CYP2C9, luciferin-H conversion, luminescence; stronger effect = higher value; factor 1 = untreated enzyme, 0 = blocked;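 active = activation factor of 2 or more for CYP2C9 at a 5 µM dose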;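 note: 0 = sulfaphenazole-blocked wells and 1 = vehicle-only wells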
* = called active by the depositor; . = no result given. Compounds with a hit are over-represented: about 28% of the library has one in this group of screens.

SMILES	CYP2C9 inh	CYP2C19 inh	Mac1 fbg inh	CYP2C19 activ	CD11b adhes enh	CYP2C9 activ
CCOC(=O)c1ccc(N2Cc3cc(C)c(C)cc3C2)cc1O	-14.6	-14.4	-8.0	1.1	4.5	1.1
Cc1ccccc1NC(=O)c1c(O)c2cccc3c2n(c1=O)CCC3	6.5	1.3	-2.1	1	-2.2	0.9
COc1ccc(-c2nn(-c3ccccc3)cc2/C=N/n2cnnc2)cc1OC	45.9	80.3*	-59.9	0.2	12.9	0.5
CC1CCN(c2c([N+](=O)[O-])nn(-c3ccc4c(c3)OCCO4)[n+]2[O-])CC1	38.9	18.6	-39.3	0.8	2.1	0.6
COc1ccc(NC(=O)CN2C(=O)C(C)Oc3ccccc32)c(OC)c1 (configuration not stated)	43.4	79.4*	-13.4	0.2	-2.2	0.6
Cc1ccc(-c2cc(C(=O)N/N=C\c3cnn(C)c3C)c3ccccc3n2)cc1C	98.8*	87.4*	19.7	0.1	-5.9	0
CCOC(=O)CSc1nc2ccsc2c(=O)n1C1CCN(C(=O)OCC)CC1	61.5*	42.1	-6.3	0.6	2.1	0.4
O=C(COC(=O)c1ccccc1OCc1ccccc1Cl)NC1CC1	45.1	53.0*	.	0.5	.	0.5
CCn1nc(C)cc1-c1n[nH]c(=S)n1N	5.8	-14.8	-12.3	1.1	-1.6	0.9
C=CCN1C(=O)CSc2ccc(C(=O)N3CCC(C)CC3)cc21	-11.1	16.5	-11.5	0.8	1.7	1.1
CCOC(=O)c1ccc(NC(=O)Nc2ccc3c4c(cccc24)C(=O)N3CC)cc1	-3.6	3.1	7.6	1	-3.7	1
CCOC(=O)N1CCN(C(=O)CN(C2CCCCC2)S(=O)(=O)c2ccc(Cl)cc2)CC1	22.2	16.3	-22.9	0.8	-2.4	0.8
COc1ccc(NC(=O)C2OC3OC(C)(C)OC3C3OC(C)(C)OC23)cc1 (configuration not stated)	28.1	-6.1	-46.5	1.1	0.6	0.7
CC1=NC(C(F)(F)F)(C(F)(F)F)C2=C(CC(C)(C)CC2=O)N1Cc1ccco1	53.7*	56.1*	-2.6	0.4	-5.1	0.5
COc1cc(S(=O)(=O)N2CCCCCC2)ccc1Cl	-138.9	98.1*	3.6	0	-1.5	2.4*
Cc1ccc(CNc2ncnc3cc(Cl)ccc23)o1	53.9*	66.8*	-0.2	0.3	0.1	0.5
Cc1cc(F)ccc1NCc1cc2c(cc1[N+](=O)[O-])OCO2	2.3	27.7	-8.7	0.7	1.3	1
CCn1c(=O)c2cc(C(=O)N3CCOCC3)sc2c2ccccc21	-44.2	21.7	-9.5	0.8	1.9	1.4
CCCn1nc(NC(=O)c2ccncc2)c2cc3ccccc3nc21	94.6*	92.6*	6.2	0.1	-2.9	0.1
CC1Cc2nc(SCC(=O)Nc3nc4ccccc4s3)n(C)c(=O)c2S1 (configuration not stated)	97.8*	96.8*	35.9	0	-5.1	0
O=C1c2ccccc2CCC12N=NCC2c1ccc(Cl)cc1 (configuration not stated)	15.0	84.4*	.	0.2	.	0.8
CC(NC(=O)C1CCCN1S(=O)(=O)c1cccc2cccnc12)c1ccccc1 (configuration not stated)	-84.7	36.3	-2.5	0.6	0.7	1.8
Cc1ccccc1N1C(=O)C2ON(c3ccccc3)C(c3cccnc3)C2C1=O (configuration not stated)	51.9*	75.0*	-10.3	0.3	-2.1	0.5
Cc1cc(NC(=O)CSc2nc3c(c(=O)n2CCc2ccccc2)SC(C)C3)no1 (configuration not stated)	5.2	-14.6	-4.7	1.1	3.1	0.9
O=C(CSc1n[nH]c(-c2cccs2)n1)NCc1cccs1	24.8	69.1*	.	0.3	.	0.8
SMILES	CYP2C9 inh	CYP2C19 inh	Mac1 fbg inh	CYP2C19 activ	CD11b adhes enh	CYP2C9 activ
COc1ccc(N(CC(=O)Nc2nc3ccc(C)cc3s2)S(=O)(=O)c2c(C)nn(C)c2C)cc1	48.3	36.8	4.0	0.6	4.1	0.5
Cc1nnc(NC(=O)c2ccccc2Br)s1	55.2*	5.4	-3.6	0.9	-0.8	0.4
CCN(CC)S(=O)(=O)c1ccc(Oc2ccccc2)cc1	65.6*	28.4	8.2	0.7	-1.5	0.3
C=CCON1C(=O)c2ccccc2C1=O	0.4	1.0	-8.6	1	1.3	1
COc1cccc(-c2cnc(NCc3cc(Cl)ccc3O)n2C)c1	97.7*	98.6*	-18.6	0	4.7	0
Cn1c(CNc2nc3ccccc3n2CCN2CCCCC2)nc2ccccc21	-3.5	-7.6	8.8	1.1	1.2	1
COc1ccccc1N1CCN(S(=O)(=O)Cc2ccccc2Cl)CC1	-331.3	73.3*	0.7	0.3	-0.4	4.3*
COC(=O)c1cc(=O)n(CCc2ccc(OC)c(OC)c2)c(=Nc2ccc(F)c(Cl)c2)s1	76.1*	57.4*	1.3	0.4	1.9	0.2
COc1ccc(NC(=O)c2n[nH]c(=O)c3ccccc23)cc1S(=O)(=O)N1CCCCC1	.	.	-9.9	.	-2.7	.
N#Cc1c(/N=C/c2cccs2)sc2c1CCCCC2	94.0*	69.8*	86.3	0.3	-10.1	0.1
CCN(CC)C(=O)CSc1nnc(-c2ccc(S(=O)(=O)N3CCCC3)cc2)o1	31.0	11.6	3.4	0.9	-7.0	0.7
COc1ccc2c(c1)c(=O)oc1cc3occ(C(C)(C)C)c3cc12	4.9	10.5	-23.7	0.9	5.7	1
COc1cc(CC(=O)O)c(C(C)=O)cc1OC	-3.0	-8.8	.	1.1	.	1
O=C(CC1CCCCC1)NCc1cn2ccsc2n1	52.8*	37.0	-11.3	0.6	-2.4	0.5
COc1cccc(NC(=O)N(CCCN2CCOCC2)C(C)c2cc3cccc(OC)c3o2)c1 (configuration not stated)	66.9*	66.5*	-41.0	0.3	-2.1	0.3
COC(=O)C1=C(C)N=C2SCCC(=O)N2C1c1cc(Br)ccc1OC (configuration not stated)	12.5	15.3	-4.9	0.8	-5.0	0.9
Cn1c(CNC(=O)Nc2ccccc2Cl)nnc1SCc1ccccc1	31.8	64.4*	2.3	0.4	0.1	0.7
CC(C)(C)NC(=O)Cn1nnc(-c2ccc(Cl)cc2)n1	-1.4	42.6	1.9	0.6	-0.6	1
c1ccc(CN2CCC3(CC2)Nc2ccccc2CO3)cc1	7.8	90.7*	-10.5	0.1	4.3	0.9
CCOC(=O)Cc1csc(NC(=O)CSc2nnc(-c3ccc(F)cc3)o2)n1	56.3*	16.5	-7.3	0.8	-0.8	0.4
Cc1c(C(=O)N2CCOCC2)sc2nc(-c3ccccc3)cn12	2.8	9.7	-16.5	0.9	-1.1	1
Cc1ccc(C(=O)O/N=C/c2c(C(F)(F)F)nn(C)c2Sc2ccc(Cl)cc2)cc1	79.9*	22.9	-0.2	0.8	4.2	0.2
CCCn1nnnc1NCc1cccn1C	-7.1	8.4	3.1	0.9	-4.5	1.1
O=C(C1=C(O)C(=O)N(c2ncccn2)C1c1ccc(Cl)c(Cl)c1)c1ccco1 (configuration not stated)	36.6	7.5	-2.3	0.9	-1.9	0.6
CCOC(=O)C1CCN(S(=O)(=O)c2ccc(Br)c(OCC)c2)CC1	-13.3	40.4	3.5	0.6	-0.7	1.1

High-throughput results as filed in PubChem BioAssay.
